Test results published in PubChem BioAssay (NCI).
About 83,000 compounds went through this panel and 20% of them were active in at least one assay; those are over-represented in the sample as a whole.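 Plates (96-well) were seeded with cells, treated with compound at one concentration, and incubated for 48 hours before percent growth was determined.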 Active and inactive are the calls of the source.

Tested on: MCF7 breast
Assay: NCI-60 one-dose screen, 48 h (100 = growth as untreated, 0 = no growth, -100 = all killed)
Conditions: 10 µM unless noted
Protocol: Growth inhibition of the MCF7 human tumor cell line is measured as a screen for anti-cancer activity. Cells are grown in 96 well plates and exposed to the test compound for 48 hours. Compounds are tested at a single concentration, which is 10^-5 M for most compounds. The reported endpoint is percent growth (GI% or GIPRCNT), where numbers from 0 - 100% represent growth inhibition, and numbers from -100% - 0 represent cell death. For example, a value of 40 represents 60% growth inhibition. A value of 0 means no net growth occurred over the course of the experiment. A value of -40 indicates 40% of cells at the beginning of the experiment died by the end of the experiment. A value of -100 means all cells are dead at the end of the experiment.
NCI-60 Human Tumor Cell Lines Screen was performed using the standard one-dose NCI protocol, which is described in more detail at https://dtp.cancer.gov/discovery_development/nci-60/default.htm.
Compounds with GIPRCNT values below 10 were considered active. Activity score was based on GIPRCNT using the following formula: […]
Score is 0 for GIPRCNT values of 100 or above, 50 for GIPRCNT values of 0, and 100 for GIPRCNT values of -100.

SMILES | growth
Cc1cc(N2CCCCC2)nc(N2CCN(CC(=O)Nc3ccc4c(ccn4Cc4ccccc4)c3)CC2)n1 | 44.4% (inactive)
Cn1cc(C(=O)c2nc(-c3c[nH]c4ccc(Br)cc34)no2)c2cc(Br)ccc21 | 38.8% (inactive)
CCn1cc(C2=C(c3cn(C)c4ncccc34)C(=O)NC2=O)c2cccnc21 | 38.3% (inactive)
CCc1cccc(Sc2cc(C(=O)N3Cc4ccc(OCCN(C)C)cc4C3)ccc2O)c1 | 24.8% (inactive)
CCCC(O)Cn1ncc(C(=O)OCC)c1NC(=O)NCc1cccc(F)c1 (stereo not given) | 91.8% (inactive)
COc1ccc(Cc2nnc(Nc3nc4ccccc4s3)s2)cc1 | 105% (inactive)
COP(=O)(OC)c1nnn(-c2cccc([N+](=O)[O-])c2)c1C | 97.9% (inactive)
CC1(C)C2CC=C(/C=N/NC(=O)C3CCC(=O)N3)C1C2 (stereo not given) | 99.1% (inactive)
CCN(CC)c1ccc(N2C(=O)/C(=C/c3cccs3)SC2=S)cc1 | 89.9% (inactive)
Cn1cc(-c2nonc2-c2c[nH]c3ccc(F)cc23)c2cc(Br)ccc21 | 32.2% (inactive)
Nc1c(C(=O)O)cc(Cl)cc1[N+](=O)[O-] | 95.2% (inactive)
COc1ccc(NC(=O)c2cccc(C3CCc4c(cc(OC)c(OC)c4OC)O3)c2)cc1 (stereo not given) | 11.3% (inactive)
CCCCCCCCCCCCCCCCCCOc1ccccc1CC(=O)OCC[N+]1(C)CCOCC1 | 79.8% (inactive)
NNC(=S)N/N=C/c1ccccn1 | 15.7% (inactive)
CCN1C(=O)N(CC)C2C1NN=c1s/c(=C3\C(=O)N(CCc4ccccc4)c4ccccc43)c(=O)n12 (stereo not given) | 11.6% (inactive)
COc1ccc(/C(C)=C(\c2ccc(OCCN3CCCCCC3)cc2)c2ccc(OC(=O)c3ccccc3)cc2)cc1 | 13.5% (inactive)
NC(=O)c1ccc(NC(=O)c2oc3ccccc3c2-c2cnn(-c3ccccc3)c2)cc1 | -1.73% [50 µM] (active)
O=C(/C=C/c1cccc(Cl)c1)c1cccc(OCCCCOc2cccc(C(=O)/C=C/c3cccc(Cl)c3)c2)c1 | 12.6% (inactive)
Cc1ccc(O)c(NC(=O)c2ccc(CNc3ccnc(C(F)(F)F)c3)cc2)c1 | 37.6% (inactive)
CCOC(=O)Cn1c(=O)c2c3ccccc3n(C)c2n2nnc(-c3ccccc3)c12 | 81.8% (inactive)

SMILES | growth
COc1ccc(C(C)=O)cc1S(N)(=O)=O | 96.4% (inactive)
CC(C)CSc1oc(-c2ccccc2)nc1S(=O)(=O)c1ccccc1 | 92.3% (inactive)
O[C@@H](c1cc(C(F)(F)F)nc2c(C(F)(F)F)cccc12)[C@H]1CCCCN1 | 36.3% (inactive)
N#Cc1c(N2CCOCC2)nc(=S)[nH]c1-c1ccccc1 | 56.6% (inactive)
COc1ccc(C2CC(c3ccc(Nc4nc(Nc5ccc(F)cc5)nc(Nc5ccc(F)cc5)n4)cc3)=NN2C(C)=O)cc1 (stereo not given) | 98.9% (inactive)
CC(C)CN1CC(C(=O)Nc2ccc3c(c2)-c2ccccc2C3)CC1=O (stereo not given) | 52.9% [50 µM] (inactive)
C=C1C(=O)O[C@H]2[C@H]1CC/C(COC(=O)NCc1ccc(Cn3c(=O)sn(-c4ccc(OC)cc4)c3=O)cc1)=C\CC[C@@]1(C)O[C@@H]21 | 20.3% (inactive)
CCN(CC)c1ccc(/C=C\c2cc(C)c3cc(C)ccc3n2)cc1 | 19.9% (inactive)
N#Cc1nc2c(S(=O)(=O)c3ccccc3)c(N)n(Cc3cccnc3)c2nc1C#N | 91.3% (inactive)
CCOC(=O)/C=C/c1c(C)[nH]c(=O)[nH]c1=O | 69.6% (inactive)
CCNC(=O)Oc1ccc(/C(=C(/C)Cc2ccc(OC)cc2)c2ccc(OCCN3CCCCCC3)cc2)cc1 | 22.2% (inactive)
CCOC(=O)c1c(C)c2c(n1C)CSc1cc(S(=O)(=O)c3ccccc3)c(=O)[nH]c1-2 | 13.8% [100 µM] (inactive)
COc1ccc2c(c1)c(-c1ccc(-c3cn(C)c4ccc(OC)cc34)[nH]1)cn2C | 38.9% (inactive)
O=C1/C(=C/c2cccc([N+](=O)[O-])c2)COc2ccc(O)cc21 | -26.2% (active)
COC(c1ccc2ccccc2c1)C(C)C(F)F (stereo not given) | 109% (inactive)
COc1ccc2cc(-c3ccc(-c4ccc(C(=N)N)s4)s3)ccc2c1 | -60.9% (active)
CCCCCSB(SCCCCC)c1ccccc1 | 104% (inactive)
O=C1c2cccnc2C(=O)c2c1c(C(=O)OCCCN1CCCCC1)c1ccccn21 | -42% (active)
COc1cc(-c2nc(NC(C)=O)sc2-c2ccnc(NCCNS(=O)(=O)c3ccccc3)n2)ccc1Cl | 14.1% (inactive)
COC(=O)C1=Nc2ccc(F)cc2/C1=C\c1sc(Nc2ccc(O)cc2)nc1O | 22% (inactive)
